# Experiments:
# Test in all cases: DAPPL (digital affinity profiling via proximity ligation, sequencing); 10 mM Tris-HCl pH 7.5, 50 mM NaCl, 1 mM DTT, 4% glycerol, room temperature, 30 min; GST-TFs on glutathione beads, 16-mer random dsDNA library, 0.1% formaldehyde crosslink after washing; high values mean tight binding
# FEV = target: T1, FEV (Homo sapiens, UniProt Q99581 1-238); settings: protein: recombinant; tags: N-terminal GST; dsDNA, one strand shown
# T1 sequence: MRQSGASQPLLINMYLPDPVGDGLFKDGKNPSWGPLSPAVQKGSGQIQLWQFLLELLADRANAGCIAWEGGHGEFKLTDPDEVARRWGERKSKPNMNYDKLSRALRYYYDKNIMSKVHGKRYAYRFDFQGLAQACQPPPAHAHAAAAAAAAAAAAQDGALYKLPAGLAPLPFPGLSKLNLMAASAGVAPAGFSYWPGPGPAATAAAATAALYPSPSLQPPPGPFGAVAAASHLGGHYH
# Procedure, shortened: (§1)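 Each value of binding signal is a hexamer's read frequency for a factor divided by the same hexamer's frequency in the tag-only sample. Barcoded, bead-captured GST fusions of human transcription factors made in yeast were pooled with that sample and incubated with 200 nmole of a random double-stranded 16-mer DNA library in Tris/NaCl/DTT/glycerol buffer at room temperature for 30 min. Washing, 0.1% formaldehyde crosslinking, proximity ligation, PCR and Illumina NextSeq500 sequencing followed.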
# ETV5 = ETV5 (Homo sapiens, UniProt P41161 1-510); settings: protein: recombinant; tags: N-terminal GST; dsDNA, one strand shown
# Procedure, shortened: as §1
# HSF1 = HSF1 (Homo sapiens, UniProt Q00613 1-529); settings: protein: recombinant; tags: N-terminal GST; chain copies: 3; dsDNA, one strand shown
# Procedure, shortened: as §1
# SPIC = target: T2, SPIC (Homo sapiens, UniProt Q8N5J4 1-248); settings: protein: recombinant; tags: N-terminal GST; dsDNA, one strand shown
# T2 sequence: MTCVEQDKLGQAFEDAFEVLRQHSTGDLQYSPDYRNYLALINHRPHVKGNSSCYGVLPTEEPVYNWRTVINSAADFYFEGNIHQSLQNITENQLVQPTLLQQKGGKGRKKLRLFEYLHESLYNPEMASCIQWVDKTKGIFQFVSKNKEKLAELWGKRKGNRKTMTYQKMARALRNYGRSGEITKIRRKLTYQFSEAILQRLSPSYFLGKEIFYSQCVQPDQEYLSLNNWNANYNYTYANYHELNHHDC
# Procedure, shortened: as §1
# ELF4 = ELF4 (Homo sapiens, UniProt Q99607 1-663); settings: protein: recombinant; tags: N-terminal GST; dsDNA, one strand shown
# Procedure, shortened: as §1
# ELK4 = target: T3, ELK4 (Homo sapiens, UniProt P28324-2 1-405); settings: protein: recombinant; tags: N-terminal GST; dsDNA, one strand shown
# T3 sequence: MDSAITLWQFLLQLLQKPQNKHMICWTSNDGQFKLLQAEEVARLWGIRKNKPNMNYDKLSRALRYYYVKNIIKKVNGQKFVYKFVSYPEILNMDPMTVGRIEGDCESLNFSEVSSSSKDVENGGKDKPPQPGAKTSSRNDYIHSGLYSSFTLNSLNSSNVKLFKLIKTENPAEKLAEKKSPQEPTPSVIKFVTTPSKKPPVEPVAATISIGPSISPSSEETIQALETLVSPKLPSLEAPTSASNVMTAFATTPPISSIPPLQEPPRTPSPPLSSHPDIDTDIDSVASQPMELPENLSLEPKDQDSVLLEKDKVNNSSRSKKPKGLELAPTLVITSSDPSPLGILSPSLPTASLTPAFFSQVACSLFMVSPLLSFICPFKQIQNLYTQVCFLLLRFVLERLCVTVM
# Procedure, shortened: as §1
# ETV2 = target: T4, ETV2 (Homo sapiens, UniProt O00321 1-342); settings: protein: recombinant; tags: N-terminal GST; dsDNA, one strand shown
# T4 sequence: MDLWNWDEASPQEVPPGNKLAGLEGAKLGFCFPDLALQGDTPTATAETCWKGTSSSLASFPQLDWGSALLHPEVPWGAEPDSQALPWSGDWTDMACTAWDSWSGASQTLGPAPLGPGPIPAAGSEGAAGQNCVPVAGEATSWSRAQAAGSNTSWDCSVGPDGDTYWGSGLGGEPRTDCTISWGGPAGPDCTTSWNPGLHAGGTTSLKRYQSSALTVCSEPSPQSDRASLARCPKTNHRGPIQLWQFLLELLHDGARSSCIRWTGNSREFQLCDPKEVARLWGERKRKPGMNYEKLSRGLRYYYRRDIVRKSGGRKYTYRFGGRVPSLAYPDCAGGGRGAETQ
# Procedure, shortened: as §1
# ELF3 = target: T5, ELF3 (Homo sapiens, UniProt P78545 1-371); settings: protein: recombinant; tags: N-terminal GST; dsDNA, one strand shown
# T5 sequence: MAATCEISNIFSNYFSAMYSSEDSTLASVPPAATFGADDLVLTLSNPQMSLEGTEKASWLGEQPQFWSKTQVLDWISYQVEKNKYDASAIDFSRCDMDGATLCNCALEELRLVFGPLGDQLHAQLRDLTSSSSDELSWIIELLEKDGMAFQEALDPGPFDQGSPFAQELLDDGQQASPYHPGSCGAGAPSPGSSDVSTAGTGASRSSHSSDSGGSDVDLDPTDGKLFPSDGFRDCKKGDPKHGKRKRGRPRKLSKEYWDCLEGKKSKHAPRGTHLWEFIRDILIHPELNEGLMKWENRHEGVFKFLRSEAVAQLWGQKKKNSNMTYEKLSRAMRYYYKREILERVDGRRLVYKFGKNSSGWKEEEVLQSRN
# Procedure, shortened: as §1
# CRX = CRX (Homo sapiens, UniProt O43186 1-299); settings: protein: recombinant; tags: N-terminal GST; dsDNA, one strand shown
# Procedure, shortened: as §1
# ETV1 = ETV1 (Homo sapiens, UniProt P50549 1-477); settings: protein: recombinant; tags: N-terminal GST; dsDNA, one strand shown
# Procedure, shortened: as §1
# ERF = target: T6, ERF (Homo sapiens, UniProt P50548 1-548); settings: protein: recombinant; tags: N-terminal GST; dsDNA, one strand shown
# T6 sequence: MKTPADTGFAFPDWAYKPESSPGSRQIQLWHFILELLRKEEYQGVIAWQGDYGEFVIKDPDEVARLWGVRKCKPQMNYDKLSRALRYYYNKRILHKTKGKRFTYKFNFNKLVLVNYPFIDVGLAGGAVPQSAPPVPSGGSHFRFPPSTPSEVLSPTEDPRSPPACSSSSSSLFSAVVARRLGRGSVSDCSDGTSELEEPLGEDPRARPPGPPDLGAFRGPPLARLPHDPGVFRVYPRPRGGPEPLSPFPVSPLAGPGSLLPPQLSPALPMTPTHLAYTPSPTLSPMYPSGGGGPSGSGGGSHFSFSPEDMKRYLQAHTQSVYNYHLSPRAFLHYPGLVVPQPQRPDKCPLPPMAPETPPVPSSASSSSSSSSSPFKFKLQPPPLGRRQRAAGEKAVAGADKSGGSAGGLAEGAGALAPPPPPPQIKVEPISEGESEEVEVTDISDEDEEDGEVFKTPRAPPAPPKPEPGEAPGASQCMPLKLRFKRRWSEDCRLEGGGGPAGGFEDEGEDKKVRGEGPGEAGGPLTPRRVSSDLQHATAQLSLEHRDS
# Procedure, shortened: as §1
# ETV3L = target: T7, ETV3L (Homo sapiens, UniProt Q6ZN32 1-361); settings: protein: recombinant; tags: N-terminal GST; dsDNA, one strand shown
# T7 sequence: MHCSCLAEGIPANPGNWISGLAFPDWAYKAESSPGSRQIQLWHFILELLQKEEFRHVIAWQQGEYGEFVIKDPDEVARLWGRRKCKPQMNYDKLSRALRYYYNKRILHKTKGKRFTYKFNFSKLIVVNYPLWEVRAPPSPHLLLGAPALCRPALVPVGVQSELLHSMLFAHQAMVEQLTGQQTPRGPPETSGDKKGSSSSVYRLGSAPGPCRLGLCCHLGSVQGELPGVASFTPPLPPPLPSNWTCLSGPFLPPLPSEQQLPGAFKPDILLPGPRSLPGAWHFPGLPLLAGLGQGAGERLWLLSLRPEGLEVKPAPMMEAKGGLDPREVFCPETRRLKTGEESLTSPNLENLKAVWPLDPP
# Procedure, shortened: as §1
# ETS2 = target: T8, ETS2 (Homo sapiens, UniProt P15036 1-469); settings: protein: recombinant; tags: N-terminal GST; dsDNA, one strand shown
# T8 sequence: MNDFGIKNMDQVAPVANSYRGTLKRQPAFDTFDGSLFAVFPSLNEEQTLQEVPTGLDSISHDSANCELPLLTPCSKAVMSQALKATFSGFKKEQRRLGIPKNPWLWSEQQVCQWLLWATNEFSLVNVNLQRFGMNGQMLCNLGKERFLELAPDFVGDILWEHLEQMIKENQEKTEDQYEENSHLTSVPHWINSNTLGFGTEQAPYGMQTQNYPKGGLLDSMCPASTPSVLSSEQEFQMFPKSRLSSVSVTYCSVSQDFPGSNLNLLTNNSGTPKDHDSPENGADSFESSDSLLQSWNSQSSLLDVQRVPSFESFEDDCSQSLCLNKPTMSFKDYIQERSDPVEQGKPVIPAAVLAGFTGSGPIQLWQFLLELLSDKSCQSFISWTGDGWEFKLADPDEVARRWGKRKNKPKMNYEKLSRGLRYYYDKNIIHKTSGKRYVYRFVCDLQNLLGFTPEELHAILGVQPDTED
# Procedure, shortened: as §1
# SPDEF = target: T9, SPDEF (Homo sapiens, UniProt O95238 1-335); settings: protein: recombinant; tags: N-terminal GST; dsDNA, one strand shown
# T9 sequence: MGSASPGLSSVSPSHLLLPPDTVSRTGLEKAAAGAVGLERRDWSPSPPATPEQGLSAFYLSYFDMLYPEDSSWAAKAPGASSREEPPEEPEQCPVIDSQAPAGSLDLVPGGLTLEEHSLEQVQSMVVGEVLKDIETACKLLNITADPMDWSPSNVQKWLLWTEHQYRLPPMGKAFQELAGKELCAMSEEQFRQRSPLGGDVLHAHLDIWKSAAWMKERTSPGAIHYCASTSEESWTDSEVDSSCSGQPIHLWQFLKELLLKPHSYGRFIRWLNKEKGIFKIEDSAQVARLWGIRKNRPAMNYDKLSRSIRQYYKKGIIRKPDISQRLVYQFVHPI
# Procedure, shortened: as §1
# ETV7 = target: T10, ETV7 (Homo sapiens, UniProt Q9Y603 1-341); settings: protein: recombinant; tags: N-terminal GST; dsDNA, one strand shown
# T10 sequence: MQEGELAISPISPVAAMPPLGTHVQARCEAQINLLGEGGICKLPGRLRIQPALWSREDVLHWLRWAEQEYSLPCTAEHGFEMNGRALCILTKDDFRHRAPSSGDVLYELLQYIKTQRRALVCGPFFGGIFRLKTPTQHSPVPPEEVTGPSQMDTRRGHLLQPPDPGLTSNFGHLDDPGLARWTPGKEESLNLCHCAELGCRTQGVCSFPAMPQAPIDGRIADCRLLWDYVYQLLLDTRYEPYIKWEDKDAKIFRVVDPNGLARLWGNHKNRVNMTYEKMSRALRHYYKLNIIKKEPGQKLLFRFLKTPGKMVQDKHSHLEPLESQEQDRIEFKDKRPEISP
# Procedure, shortened: as §1
# ELF5 = target: T11, ELF5 (Homo sapiens, UniProt Q9UKW6-2 1-255); settings: protein: recombinant; tags: N-terminal GST; dsDNA, one strand shown
# T11 sequence: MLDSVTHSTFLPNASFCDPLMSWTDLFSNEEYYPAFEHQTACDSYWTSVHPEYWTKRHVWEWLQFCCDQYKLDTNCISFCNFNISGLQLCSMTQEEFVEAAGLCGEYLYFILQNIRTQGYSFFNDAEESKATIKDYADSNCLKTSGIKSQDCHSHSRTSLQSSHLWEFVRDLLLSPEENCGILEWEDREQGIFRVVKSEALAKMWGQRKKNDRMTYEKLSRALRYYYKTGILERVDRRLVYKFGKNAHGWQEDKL
# Procedure, shortened: as §1
# ETV3 = target: T12, ETV3 (Homo sapiens, UniProt P41162-2 1-143); settings: protein: recombinant; tags: N-terminal GST; dsDNA, one strand shown
# T12 sequence: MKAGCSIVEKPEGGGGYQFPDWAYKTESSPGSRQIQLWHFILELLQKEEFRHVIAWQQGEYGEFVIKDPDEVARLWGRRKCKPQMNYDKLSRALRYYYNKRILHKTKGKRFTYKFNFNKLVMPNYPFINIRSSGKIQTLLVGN
# Procedure, shortened: as §1
# ETV6 = ETV6 (Homo sapiens, UniProt P41212 1-452); settings: protein: recombinant; tags: N-terminal GST; dsDNA, one strand shown
# Procedure, shortened: as §1
# Sequence of ETV1 (P50549 whole entry): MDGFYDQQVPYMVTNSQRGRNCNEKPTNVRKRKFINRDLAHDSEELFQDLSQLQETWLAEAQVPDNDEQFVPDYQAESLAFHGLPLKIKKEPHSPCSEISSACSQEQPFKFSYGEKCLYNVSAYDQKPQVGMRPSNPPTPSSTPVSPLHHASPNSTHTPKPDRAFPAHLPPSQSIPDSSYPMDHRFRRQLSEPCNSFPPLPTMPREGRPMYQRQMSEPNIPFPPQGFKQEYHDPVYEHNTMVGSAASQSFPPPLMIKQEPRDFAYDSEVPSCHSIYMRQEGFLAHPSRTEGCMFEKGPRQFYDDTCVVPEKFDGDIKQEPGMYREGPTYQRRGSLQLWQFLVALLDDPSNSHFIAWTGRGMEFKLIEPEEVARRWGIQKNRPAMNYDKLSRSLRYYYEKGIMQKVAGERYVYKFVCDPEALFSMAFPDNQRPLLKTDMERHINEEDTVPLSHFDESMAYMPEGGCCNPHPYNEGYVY
# Sequence of ETV5 (P41161 whole entry): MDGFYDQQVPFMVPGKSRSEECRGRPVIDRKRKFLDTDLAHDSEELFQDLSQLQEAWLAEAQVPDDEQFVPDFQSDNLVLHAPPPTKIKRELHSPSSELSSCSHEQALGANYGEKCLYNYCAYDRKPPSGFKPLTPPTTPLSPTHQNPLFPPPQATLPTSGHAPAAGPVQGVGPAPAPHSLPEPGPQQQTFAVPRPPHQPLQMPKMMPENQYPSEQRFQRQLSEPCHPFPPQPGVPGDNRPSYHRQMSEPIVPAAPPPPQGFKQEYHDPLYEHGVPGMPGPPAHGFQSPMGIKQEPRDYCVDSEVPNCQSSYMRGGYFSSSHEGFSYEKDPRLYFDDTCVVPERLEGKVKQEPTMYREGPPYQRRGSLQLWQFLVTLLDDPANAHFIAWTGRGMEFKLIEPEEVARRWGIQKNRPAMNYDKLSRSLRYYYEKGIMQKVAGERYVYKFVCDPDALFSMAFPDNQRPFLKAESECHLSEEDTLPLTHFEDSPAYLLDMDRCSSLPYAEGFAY
# Sequence of ETV6 (P41212 whole entry): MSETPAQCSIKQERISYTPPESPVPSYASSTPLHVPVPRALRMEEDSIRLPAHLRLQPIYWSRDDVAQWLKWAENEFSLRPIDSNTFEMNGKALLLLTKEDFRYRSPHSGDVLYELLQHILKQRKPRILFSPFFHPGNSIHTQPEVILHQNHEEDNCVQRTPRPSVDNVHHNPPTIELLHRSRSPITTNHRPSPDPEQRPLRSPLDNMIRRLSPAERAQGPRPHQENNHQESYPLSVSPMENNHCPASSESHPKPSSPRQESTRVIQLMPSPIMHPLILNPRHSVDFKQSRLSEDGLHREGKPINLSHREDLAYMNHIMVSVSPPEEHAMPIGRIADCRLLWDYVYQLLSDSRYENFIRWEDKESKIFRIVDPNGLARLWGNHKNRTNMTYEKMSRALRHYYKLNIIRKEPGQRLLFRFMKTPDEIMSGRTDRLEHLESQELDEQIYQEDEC
# Sequence of HSF1 (Q00613 whole entry): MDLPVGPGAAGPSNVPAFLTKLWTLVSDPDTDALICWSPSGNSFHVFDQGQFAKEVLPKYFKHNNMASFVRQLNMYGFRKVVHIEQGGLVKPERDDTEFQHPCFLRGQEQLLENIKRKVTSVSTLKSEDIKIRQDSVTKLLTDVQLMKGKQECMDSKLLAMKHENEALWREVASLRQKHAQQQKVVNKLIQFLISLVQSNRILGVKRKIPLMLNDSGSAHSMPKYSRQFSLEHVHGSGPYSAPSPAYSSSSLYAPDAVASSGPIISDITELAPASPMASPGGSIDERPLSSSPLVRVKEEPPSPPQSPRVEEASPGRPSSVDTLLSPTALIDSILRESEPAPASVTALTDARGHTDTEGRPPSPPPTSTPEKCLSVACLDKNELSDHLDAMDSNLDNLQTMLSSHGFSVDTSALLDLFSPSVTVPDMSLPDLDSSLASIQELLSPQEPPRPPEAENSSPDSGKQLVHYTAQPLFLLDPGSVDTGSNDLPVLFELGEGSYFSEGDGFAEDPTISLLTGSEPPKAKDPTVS
# Sequence of CRX (O43186 whole entry): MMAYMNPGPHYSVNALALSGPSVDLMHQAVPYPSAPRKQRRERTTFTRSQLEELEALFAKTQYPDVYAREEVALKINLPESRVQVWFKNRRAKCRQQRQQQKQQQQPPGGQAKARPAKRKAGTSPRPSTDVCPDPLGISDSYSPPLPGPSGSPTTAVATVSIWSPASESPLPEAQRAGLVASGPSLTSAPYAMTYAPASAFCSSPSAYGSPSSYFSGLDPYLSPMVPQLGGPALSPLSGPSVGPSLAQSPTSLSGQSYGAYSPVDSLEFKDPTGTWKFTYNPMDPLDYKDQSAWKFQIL
# Sequence of ELF4 (Q99607 whole entry): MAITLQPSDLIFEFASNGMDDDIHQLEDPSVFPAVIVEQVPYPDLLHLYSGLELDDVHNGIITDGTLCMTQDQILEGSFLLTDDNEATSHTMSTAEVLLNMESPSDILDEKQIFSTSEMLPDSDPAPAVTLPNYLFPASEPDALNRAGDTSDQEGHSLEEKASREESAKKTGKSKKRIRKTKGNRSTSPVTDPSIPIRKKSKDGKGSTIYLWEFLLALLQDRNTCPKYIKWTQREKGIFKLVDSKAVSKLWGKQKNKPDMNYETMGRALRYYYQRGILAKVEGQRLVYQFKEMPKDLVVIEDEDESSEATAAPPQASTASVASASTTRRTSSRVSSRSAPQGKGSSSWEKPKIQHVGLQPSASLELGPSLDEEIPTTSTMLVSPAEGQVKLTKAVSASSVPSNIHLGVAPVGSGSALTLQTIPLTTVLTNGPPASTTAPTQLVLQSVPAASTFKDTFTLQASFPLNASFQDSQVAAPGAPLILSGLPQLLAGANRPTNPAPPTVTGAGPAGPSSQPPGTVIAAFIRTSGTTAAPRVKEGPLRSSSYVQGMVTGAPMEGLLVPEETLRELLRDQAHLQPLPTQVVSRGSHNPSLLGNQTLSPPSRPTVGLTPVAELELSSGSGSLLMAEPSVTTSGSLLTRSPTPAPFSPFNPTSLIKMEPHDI
sequence,measurement,setting,value
TTCCTA,binding signal,FEV,"1.62 fold enrichment (6-mer frequency, TF over GST control)"
same,binding signal,ETV5,"1.79 fold enrichment (6-mer frequency, TF over GST control)"
same,binding signal,HSF1,"1.59 fold enrichment (6-mer frequency, TF over GST control)"
same,binding signal,SPIC,"1.67 fold enrichment (6-mer frequency, TF over GST control)"
same,binding signal,ELF4,"1.57 fold enrichment (6-mer frequency, TF over GST control)"
same,binding signal,ELK4,"1.52 fold enrichment (6-mer frequency, TF over GST control)"
same,binding signal,ETV2,"1.77 fold enrichment (6-mer frequency, TF over GST control)"
same,binding signal,ELF3,"1.84 fold enrichment (6-mer frequency, TF over GST control)"
same,binding signal,CRX,"1.47 fold enrichment (6-mer frequency, TF over GST control)"
same,binding signal,ETV1,"1.72 fold enrichment (6-mer frequency, TF over GST control)"
same,binding signal,ERF,"1.54 fold enrichment (6-mer frequency, TF over GST control)"
same,binding signal,ETV3L,"1.57 fold enrichment (6-mer frequency, TF over GST control)"
same,binding signal,ETS2,"1.8 fold enrichment (6-mer frequency, TF over GST control)"
same,binding signal,SPDEF,"1.6 fold enrichment (6-mer frequency, TF over GST control)"
same,binding signal,ETV7,"1.64 fold enrichment (6-mer frequency, TF over GST control)"
same,binding signal,ELF5,"2.04 fold enrichment (6-mer frequency, TF over GST control)"
same,binding signal,ETV3,"1.89 fold enrichment (6-mer frequency, TF over GST control)"
same,binding signal,ETV6,"1.99 fold enrichment (6-mer frequency, TF over GST control)"

# Reference: article PMC7862700, “An all-to-all approach to the identification of sequence-specific readers for epigenetic DNA modifications on cytosine”
